# Measurements reported in PubChem BioAssay AID2315 (National Center for Advancing Translational Sciences (NCATS), 2010).
# About 27,000 (9.3%) of roughly 290,000 compounds were called active. This is one part of a sample in which actives are shown more often than they occur. A number with no mark means an inactive call. Cut-off read from the data, not from the text of the source: active = inhibition mostly above about 28% (no sharp cut-off); inactive = mostly below about 43%.
# Assay: A qHTS for Small Molecule Inhibitors of Shiga Toxin; note: 0% is about no effect
# Settings: Vero cells, Shiga toxin protein synthesis inhibition reporter; at 38.7 µM, active compounds read high
row,SMILES,inhibition
1,Cc1ccc2cc(CCNC(=O)c3c(-c4ccccc4Cl)noc3C)c(=O)[nH]c2c1,-3.3%
2,Cc1cccc(NC(=S)Nc2ccc3cn[nH]c3c2)c1,-14.2%
3,O=C(O)CCCN1C(=O)c2ccccc2Sc2ncccc21,-5.85%
4,Cc1nc(-c2ccc([N+](=O)[O-])cc2)c(-c2ccccc2)o1,-2.19%
5,CC(Oc1cccc(Cl)c1)C(=O)NC1CC(C)(C)NC(C)(C)C1 (stereo unspecified),-11.3%
6,CC1CCCN(c2ccc(C(=O)NCCc3ccccc3)cn2)C1 (stereo unspecified),78.5% (active)
7,O=C(NNS(=O)(=O)c1ccc(F)cc1)C1CCCCC1,-10.2%
8,O=C(/C=C\NCC(=O)c1ccccc1)c1ccccc1,17.6%
9,O=C(C1CC(=O)N(C2CCCCC2)C1)N1CCN(c2ccccc2)CC1 (stereo unspecified),27.8%
10,CCCc1cc(=O)oc2c(C)c(OCC(=O)Nc3ccccn3)ccc12,97.8% (active)
11,Cc1ccc(C(=O)NC2CCN(C(=O)Nc3ccc(F)cc3)CC2)cc1,-7.26%
12,COc1ccc(CCNC(=O)CS(=O)(=O)Cc2nc(-c3ccc(C)cc3)oc2C)cc1OC,3.34%
13,CC(=O)Oc1ccc(C)cc1N1C(=O)c2ccc(C(=O)O)cc2C1=O,21.4%
14,CC(=O)N1CCN(CC(C)(C)NS(=O)(=O)c2ccc(C)cc2)CC1,-4.99%
15,Cc1ccc(-c2cn(S(=O)(=O)c3cccc([N+](=O)[O-])c3)nc2N)cc1,13.5%
16,Cc1cccc(-n2ncc(Cl)c(Cl)c2=O)c1,-17.2%
17,Cc1cccc(N2C(=O)c3ccc(C(=O)Nc4cccc(C(=O)O)c4)cc3C2=O)c1,19%
18,C=CCc1ccccc1OCC(O)CN1CCN(CCO)CC1 (stereo unspecified),-5.91%
19,O=C(O)CCCC(=O)N1N=C(c2ccco2)CC1c1ccco1 (stereo unspecified),-14%
20,Cc1ccc(N(C(=O)Cc2cccs2)C(C(=O)NCC2CCCO2)c2ccncc2)cc1 (stereo unspecified),59.4% (active)
21,c1ccc(CSc2nnc(-c3ccco3)n2Cc2ccccc2)cc1,94.3% (active)
22,Cc1ccc(C)c(-n2nnnc2SCC(=O)c2c(N)n(C)c(=O)n(C)c2=O)c1,-10.4%
23,CCCN1CCn2c3c(c4cc(Br)ccc42)CCCC31 (stereo unspecified),31.7% (active)
24,CCn1ccnc1CN(C)C(=O)c1cc(COc2ccc(Cl)cc2OC)on1,49.5% (active)

row,SMILES,inhibition
1,CSc1cccc(NC(=O)CN2C(=O)COc3ccc(S(=O)(=O)N4CCOCC4)cc32)c1,10.9%
2,CCC(=O)Nc1ccc2nn(-c3ccc(F)cc3)nc2c1,74.1% (active)
3,O=C1Nc2cc(C(=O)N3CCC(N4CCCCC4)CC3)ccc2S/C1=C\c1ccccc1,-12.8%
4,COc1ccc(Oc2c(Cl)cnn(-c3ccccc3)c2=O)cc1,-10.6%
5,Cn1c(=O)[nH]c(=O)c2c1[nH]c(=S)n2Cc1ccccc1,-6.6%
6,CCOCCCNC(=O)c1ccc(CS(=O)(=O)c2cccc(C(F)(F)F)c2)o1,21.3%
7,Cc1ccc(NC(=O)Cc2nnc(SCC(=O)Nc3nncs3)n2C)cc1,-6.25%
8,COc1ccc(NC(=O)CCCN2C(=O)C(c3ccccc3)Oc3cccnc32)cc1 (stereo unspecified),-5.94%
9,COc1ccc2c(C)c(CCC(=O)NC3CC3)c(=O)oc2c1C,12.7%
10,Cc1cccc(OCC(=O)Nc2ccccc2F)c1,74.7% (active)
11,CCCS(=O)(=O)N1CCN=C1SCc1cccc(F)c1,-4.79%
12,O=C(O)CCCn1cc(NC(=O)COc2cccc(Cl)c2)cn1,12.7%
13,COc1ccc(S(=O)(=O)/N=C2\C=C(NS(=O)(=O)c3ccccc3)C(=O)c3ccccc32)cc1,61.3% (active)
14,NS(=O)(=O)c1cccc(NC(=O)CC23CC4CC(CC(Br)(C4)C2)C3)c1,-9.01%
15,COc1ccc2oc(C(=O)NCC(Cc3ccccc3)N(C)C)c(C)c2c1 (stereo unspecified),19.2%
16,CSCc1nnc(NC(=O)c2ccc(S(=O)(=O)N3CCCCC3C)cc2)o1 (stereo unspecified),-11%
17,O=c1[nH]c(/C=C\c2cccc(C(F)(F)F)c2)nc(O)c1[N+](=O)[O-],-8.88%
18,CCC(C)NCC(=O)Nc1ccc([N+](=O)[O-])cc1C(=O)Nc1ccccc1F (stereo unspecified),13%
19,COc1ccccc1/C=C/C(=O)NC1CC2CCC1C2 (stereo unspecified),12.2%
20,Cc1ccc(CNC(=O)CCS(=O)(=O)c2ccc3c(c2)CC(C)N3C(=O)C2CC2)o1 (stereo unspecified),32.1%
21,Cc1cccc(C(=O)OCC(=O)Nc2ccc(F)cc2)c1,27.4%
22,O=C(NC1CC1)c1ccc2c(c1)NC(=O)c1ccccc1S2,13.2%
23,COc1ccc(S(=O)(=O)N2CCN(C(=S)NCC3CCCO3)CC2)cc1OC (stereo unspecified),-11.6%
24,CCCn1nnnc1NCc1ccc(OC)cc1,-12.1%

row,SMILES,inhibition
1,CCNC(=O)COC(=O)CCNC(=O)c1cccc(C)c1,43.3%
2,COc1ccc(C2CC(c3cccs3)=NN2c2nc(C)c(C(C)=O)s2)cc1OC (stereo unspecified),15.6%
3,CCOC(=O)c1c(NC(=O)CSc2nccc(=O)[nH]2)sc(C)c1C,-11.1%
4,Cc1cccc(NC(=O)c2cc([N+](=O)[O-])ccc2N2CCN(C)CC2)c1,1.74%
5,COc1ccc2occ(C(=O)c3ccc(N=C(C)N(C)C)cc3)c2c1,62% (active)
6,S=C(Nc1ccc(Br)cc1)NC1CCN(Cc2ccccc2)CC1,-5.49%
7,CCn1nc(C)c(/C=N/NC(=O)Cc2ccc(Cl)cc2)c1C,81.2% (active)
8,COc1ccc(S(=O)(=O)N2CCN(c3ccc(F)cc3)CC2)cc1-c1noc(C)n1,-2.91%
9,CC(=O)c1c(C)oc2ccc(NS(=O)(=O)c3ccc(C(=O)O)cc3)cc12,18.1%
10,Cc1cccc(C(=O)N2CCc3c([nH]c4ccccc34)C2CC(C)C)n1 (stereo unspecified),52.7% (active)
11,COc1cccc(S(=O)(=O)NCc2ccc(C(=O)NCc3ccccn3)cc2)c1,-7.83%
12,O=C(CSc1nnc2c(n1)[nH]c1ccccc12)NC1CCCCC1,-11%
13,Cc1nn(C)cc1C(=O)NNC(=S)Nc1ccc(Cl)cc1,3.52%
14,NS(=O)(=O)c1ccc(Nc2nc(-c3ccccc3)cs2)cc1,17.7%
15,Cc1ccc(S(=O)Cc2ccc(C(=O)N3CCN(C4CCCCC4)CC3)o2)cc1 (stereo unspecified),-3.36%
16,COc1ccccc1OCc1ccc(C(=O)NC(C)c2ccccc2)o1 (stereo unspecified),-4.29%
17,O=C(c1cn2ccccc2n1)N1CCc2c([nH]c3ccccc23)C1c1ccccn1 (stereo unspecified),13.1%
18,O=Cc1ccc(OCc2cn3ccccc3n2)cc1,57.2% (active)
19,COc1cccc(CNc2nc(C(F)(F)F)nc3ccccc23)c1,-1.59%
20,CCc1ccc(NC(=O)N2CCc3ccccc3C2)cc1,120% (active)
21,COC(=O)c1ccc(Sc2ccc(F)cc2)c(N)c1,64.7% (active)
22,COc1ccc(/C=C/C(=O)Nc2ccc3c(c2)OCCO3)cc1OC,35.4%
23,CC(=O)Nc1ccc(NC(=O)c2ccc3c(c2)C(=O)N(c2ccccc2C)C3=O)cc1,-4.3%
24,Cc1cccc(C(=O)Nc2ccc(C(=O)N/N=C/c3cccc(C)n3)cc2)c1,3.17%

row,SMILES,inhibition
1,COc1ccc(CCNC(=O)CN(C)S(=O)(=O)c2ccc3nc(C)sc3c2)cc1OC,16.5%
2,COc1ccc(N(C(=O)c2snc(C(N)=O)c2N)C(C(=O)NC2CCCC2)c2ccc(C)o2)c(OC)c1 (stereo unspecified),-6.03%
3,CC1CCc2c(sc(NC(=O)c3ccc(Cn4cc(Br)cn4)o3)c2C(N)=O)C1 (stereo unspecified),14.4%
4,COC(=O)c1ccc(COC(=O)c2cnccn2)cc1,5.86%
5,C=CCNc1nc(C)nc(OC)n1,-12.3%
6,O=C(CN1C(=O)COc2ccccc21)NCCN1CCc2ccccc2C1,29.8%
7,CCc1ccc(N(C(=O)c2csnn2)C(C(=O)NC2CCCCC2)c2ccncc2)cc1 (stereo unspecified),32.9%
8,COc1ccc(-n2nc3c(N4CCC(C(=O)NCc5ccccc5)CC4)nnc(C)c3c2C)cc1,-7%
9,CC1=C(C(=O)NC2CC(C)(C)Cc3c2cnn3-c2ccc(C)cc2)OCCO1 (stereo unspecified),-2.9%
10,CC1CCC2CCCCC2N1C(=O)c1cc([N+](=O)[O-])cc([N+](=O)[O-])c1 (stereo unspecified),-16.8%
11,COc1ccc(C)cc1Nc1n[n+](-c2ccccc2)c(-c2cccc(Cl)c2Cl)s1,-3.92%
12,CC(=O)Nc1cccc(-c2nc3ccccc3s2)c1C,60.4% (active)
13,Cc1[nH]c2ccccc2c1C(=O)CN1CCCC(C)C1 (stereo unspecified),-6.74%
14,COC(=O)CSc1nccc(-c2cccs2)n1,46.2%
15,Oc1c(Cl)cc(Cl)cc1/C=N/c1ncn[nH]1,-2.31%
16,COc1ccc(OCc2cn3c(C)cc(C)nc3n2)cc1,48.1% (active)
17,COc1ccc(CCOC(=O)CNC(=O)c2ccc(Cl)cc2Cl)cc1,7.31%
18,O=C(Nc1cccc(-c2nc3ccccc3[nH]2)c1)c1ccc(C(=O)Nc2cccc(-c3nc4ccccc4[nH]3)c2)cc1,62.5% (active)
19,NNC(=O)COc1ccc(C2SCCS2)cc1,20.4%
20,CN1CCN(S(=O)(=O)c2ccc(NC(=O)c3ccco3)cc2)CC1,47.4%
21,COc1ccc(CC(=O)Nc2nc(-c3ccc(F)c(F)c3)cs2)cc1OC,-2.51%
22,CC(C)C[C@H](NC(=O)C1CC(=O)N(c2ccc3c(c2)OCCO3)C1)C(=O)NC1CCCC1 (stereo partly specified),-4.71%
23,CS(=O)(=O)N1CCN(c2cccc(Cl)n2)CC1,-4.33%
24,COc1cccc(CCNC(=O)c2cccc(NC(=O)C3=C(C)OCCS3)c2)c1,-2.41%
